Potency data for 14 compounds are collected here from PubChem BioAssay (NCATS).

Inconclusive results are not listed. Activity calls are given as the source filed them. The call rests on the fitted dose curve; in most records, active means well fitted curve in the direction sought with a large enough effect; inconclusive means small, poorly fitted or top-dose-only effect, or another doubt; inactive means no such curve, though single readings can be large; an effect the other way counts as inactive or inconclusive.

A short description of assay [1]: Quantitative High-Throughput drug screen in 47 multiple myeloma cell lines against the NCATS MIPE library collection: AMO1_DSMZ cell viability assay (AID 1918927; further: nearly all actives have a fitted effect of over 30% in size; further: potency means the concentration at half of the fitted maximal effect). The essentials: (§1)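 Primary qHTS used for cherry-picking: cells at 500/well, library compounds for 48 h (37C, 5% CO2), luminescent ATP assay.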
Assay [2] is described as follows: Quantitative High-Throughput drug screen in 47 multiple myeloma cell lines against the NCATS MIPE library collection: ARD_JJKsccE7 cell viability assay (AID 1918929; further: potency means the concentration at half of the fitted maximal effect). In outline:
as §1

The nature of assay [3]: Quantitative High-Throughput drug screen in 47 multiple myeloma cell lines against the NCATS MIPE library collection: JIM3_ECACC cell viability assay (AID 1918963; further: nearly all actives have a fitted effect of over 35% in size; further: potency means the concentration at half of the fitted maximal effect). The essentials:
(§2)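 Viability readout: CellTiter-Glo luminescence following 5 min room-temperature incubation with reagent. Prior exposure: 48 h, 37C, humidified 5% CO2, 500 cells per well.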

The nature of assay [4]: Quantitative High-Throughput drug screen in 47 multiple myeloma cell lines against the NCATS MIPE library collection: INA6_PLB cell viability assay (AID 1918965; further: potency means the concentration at half of the fitted maximal effect; nearly all actives have a fitted effect of over 55% in size). In outline: (§3)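 Approved and investigational drugs from MIPE 4.0 were added by pin tool to 500 cells per well. After 48 hours at 37C, ATP-based CellTiter-Glo luminescence indicated remaining viability.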
The nature of assay [5]: Quantitative High-Throughput drug screen in 47 multiple myeloma cell lines against the NCATS MIPE library collection: JJN3_DSMZ cell viability assay (AID 1918966; further: nearly all actives have a fitted effect of over 50% in size; further: potency means the concentration at half of the fitted maximal effect). The essentials: as §1
Assay [6] can be described thus: Quantitative High-Throughput drug screen in 47 multiple myeloma cell lines against the NCATS MIPE library collection: EJM_DSMZ cell viability assay (AID 1918926; further: nearly all actives have a fitted effect of over 30% in size; further: potency means the concentration at half of the fitted maximal effect). The essentials: as §1
Assay [7] can be described thus: Quantitative High-Throughput drug screen in 47 multiple myeloma cell lines against the NCATS MIPE library collection: Delta47_JCRB cell viability assay (AID 1918925; further: nearly all actives have a fitted effect of over 45% in size; further: potency means the concentration at half of the fitted maximal effect). The essentials: as §1
The nature of assay [8]: Quantitative High-Throughput drug screen in 47 multiple myeloma cell lines against the NCATS MIPE library collection: Karpas620_DSMZ cell viability assay (AID 1918959). Further: nearly all actives have a fitted effect of over 30% in size. Further: potency means the concentration at half of the fitted maximal effect. The essentials: as §2
Assay [9] in a line: Quantitative High-Throughput drug screen in 47 multiple myeloma cell lines against the NCATS MIPE library collection: KMM1_JCRB cell viability assay (AID 1918960). Further: nearly all actives have a fitted effect of over 30% in size. Further: potency means the concentration at half of the fitted maximal effect. The essentials: (§4)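 Myeloma cells, 500 per well, were exposed to MIPE 4.0 drugs by pin transfer for 48 h at 37 °C, 5% CO2. Viability was read as ATP luminescence with CellTiter-Glo, normalised to DMSO-only (100%) and medium-only (0%) wells.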

Assay [10] can be described thus: Quantitative High-Throughput drug screen in 47 multiple myeloma cell lines against the NCATS MIPE library collection: KHM11_PLB cell viability assay (AID 1918962). Further: nearly all actives have a fitted effect of over 35% in size. Further: potency means the concentration at half of the fitted maximal effect. In outline: as §2
Assay [11] can be described thus: Quantitative High-Throughput drug screen in 47 multiple myeloma cell lines against the NCATS MIPE library collection: H1112_PLB cell viability assay (AID 1918967; further: nearly all actives have a fitted effect of over 30% in size; further: potency means the concentration at half of the fitted maximal effect). The essentials:
as §1

Assay [12] is described as follows: Quantitative High-Throughput drug screen in 47 multiple myeloma cell lines against the NCATS MIPE library collection: ARP1_JJKsccF8 cell viability assay (AID 1918928; further: nearly all actives have a fitted effect of over 40% in size; further: potency means the concentration at half of the fitted maximal effect). In outline: as §4
Assay [13] can be described thus: Quantitative High-Throughput drug screen in 47 multiple myeloma cell lines against the NCATS MIPE library collection: Karpas417_ECACC cell viability assay (AID 1918961). Conditions: Karpas417 myeloma viability, CellTiter-Glo ATP luminescence, 48 h; viability (% of DMSO): at 45.8 µM (top of the series). The essentials: as §3
(In general: In ATP-based viability assays light output follows the ATP content of the culture.)

Assay [14] in a line: Quantitative High-Throughput drug screen in 47 multiple myeloma cell lines against the NCATS MIPE library collection: JIM1_ECACC cell viability assay (AID 1918964; further: potency means the concentration at half of the fitted maximal effect). The essentials:
as §1

`FC(F)(F)c1ccc(C=Cc2nc(COc3ccc(CCCCn4ccnn4)cc3)co2)cc1`: the Potency in assay [1] was 0.0105 µM (active); in assay [2] it was 0.001 µM (active); in assay [3], 0.332 µM (active); in assay [4], 0.0132 µM (active). Besides, in assay [5], the Potency entry is “inactive”.

With `O=C(Nc1cccc2c(=O)cc(-c3nn[nH]n3)oc12)c1ccc(OCCCCc2ccccc2)cc1`, the Potency entry in assay [6] was “inactive”. The Potency in assay [4] is 18.7 µM (active).

Take `C=CC[N+]1([C@H]2C[C@H]3[C@@H]4CC[C@H]5C[C@H](O)[C@@H](N6CCOCC6)C[C@]5(C)[C@@H]4CC[C@]3(C)[C@H]2OC(C)=O)CCCC1`: the Potency entry in assay [7], in assay [2], in [8], in [9], in assay [10] and in assay [3] was “inactive” in each case. Moreover, in assay [11], the Potency result was “inactive”. The Potency in assay [5] was 0.0053 µM (active).

For the compound `O=C(O)C1=CO[C@@H](O[C@@H]2O[C@H](CO)[C@H](O)[C@H](O)[C@H]2O)[C@@H]2C(CO)=CC[C@H]12`, the Potency in assay [6] is 5.9 µM (active). The Potency entry in [1], in [12], in [2], in assay [13], in assay [3] and in [11] was “inactive” in each case.

Consider `CCCCN(CCCC)CC(O)c1cc(Cl)cc2c1-c1ccc(Cl)cc1C2=Cc1ccc(Cl)cc1` (centres undefined), for which the Potency in [6] was 16.6 µM (active); in [4] it was 18.7 µM (active); in [5] it was 18.7 µM (active); in assay [11], 26.4 µM (active). Besides, the Potency entry in [1], in [2] and in [8] was “inactive” throughout.

Consider `Oc1ccc(C=Cc2cc(O)cc(O)c2)cc1`, for which the Potency result in [6], in assay [1], in assay [2], in [8], in assay [9] and in [14] was “inactive” throughout. Also, the Potency in assay [12] was 13.2 µM (active); in assay [4] it was 16.6 µM (active).

`COc1c(C)c2c(c(O)c1CC=C(C)CCC(=O)O)C(=O)OC2`: the Potency is 6.62 µM (active) in [12]; 4.69 µM (active) in [3]; 9.35 µM (active) in [14]; 0.935 µM (active) in [4]; 4.69 µM (active) in assay [5]; 4.18 µM (active) in [11]. The Potency entry in [8] and in assay [9] was “inactive” each time.

As for `CNc1nc(-c2ccc3c(N)n[nH]c3c2)cc(N2C[C@@H](C(=O)NC3CCCCC3)CC[C@@H]2C)n1`, the Potency in assay [1] was 20.9 µM (active); in assay [2], 8.33 µM (active); in assay [8], 20.9 µM (active); in assay [3], 6.62 µM (active); in assay [4], 2.09 µM (active).

As for `O=C(C=Cc1ccc(O)cc1)c1ccc(O)cc1O`, the Potency is 13.2 µM (active) in assay [7]; 10.5 µM (active) in assay [1]; 16.6 µM (active) in assay [9]; 20.9 µM (active) in [3]; 4.69 µM (active) in assay [14]; 3.32 µM (active) in assay [4]. In assay [5], the Potency was 14.8 µM (active).

Regarding `CN1CCC[C@H]1CCO[C@](C)(c1ccccc1)c1ccc(Cl)cc1`, the Potency was 13.2 µM (active) in assay [7] and 18.7 µM (active) in assay [4]. In addition, the Potency result in assay [12], in assay [2] and in assay [9] was “inactive” in each case.

For `CCCCC(C=O)NC(=O)C(CC(C)C)NC(=O)OCc1ccccc1` (centres undefined), the Potency result in assay [1], in [2], in [8], in assay [9], in assay [10] and in [11] was “inactive” throughout. Further, the Potency in [4] is 16.6 µM (active).

With `C#C[C@]1(O)CC[C@H]2[C@H]3CCc4cc(OC)ccc4[C@H]3CC[C@@]21C`, the Potency in assay [6] is 13.2 µM (active); in assay [1], 26.4 µM (active); in assay [2] it was 23.5 µM (active); in assay [10], 18.7 µM (active); in assay [4] it was 16.6 µM (active). Moreover, the Potency result in assay [12], in assay [3] and in assay [11] was “inactive” throughout.

Consider `COc1ccc2cc1Oc1ccc(cc1)C[C@H]1c3cc(c(OC)cc3CCN1C)Oc1c(OC)c(OC)cc3c1[C@H](C2)N(C)CC3`, for which the Potency in assay [1] was 7.43 µM (active); in assay [2] it was 6.62 µM (active); in assay [8] it was 5.26 µM (active); in assay [9], 5.9 µM (active); in assay [11], 20.9 µM (active).

As to `CC1C(=O)OC2C(O)C34C5CC(C(C)(C)C)C36C(OC(=O)C6O)OC4(C(=O)O5)C12O` (centres undefined), the Potency result in assay [6], in [2], in [8], in [9], in assay [14] and in [5] was “inactive” throughout. The Potency entry in assay [11] was “inactive”.
